Experimental findings from PubChem BioAssay (NCI) are described below.

Each structure is given as a SMILES string. This is part of a sample that, as a whole, favours compounds with a hit. Of some 83,000 tested, about 20% had one in any assay.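 Results are percent growth after 48 hours of single-concentration exposure. 100 means growth as in untreated cells, lower positive values show inhibition; negative values down to -100 show cell death.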 Values without a mark were called inactive. Calls of active or inactive are those of the source. Rule for the calls: active = growth percent below 10; inactive = the rest.

What all share (assay): NCI-60 one-dose screen, 48 h (100 = growth as untreated, 0 = no growth, -100 = all killed)
Holding throughout (conditions): 10 µM unless noted

Experiment [1] deals with NCI-H23 lung.
The test system of experiment [2] is NCI-H226 lung.
The subject of experiment [3] is NCI-H322M lung.
Experiment [4] concerns HOP-62 NSCLC.
In experiment [5] the test system is NCI-H460 lung.
In experiment [6] the test system is HOP-92 NSCLC.
Experiment [7] concerns NCI-H522 lung.
Experiment [8] concerns A549/ATCC NSCLC.
Experiment [9] deals with 786-0 renal.
Experiment [10] has as its system COLO 205 colon.
The test system of experiment [11] is DU-145 prostate.
For experiment [12], the system named is K-562 leukemia.
Experiment [13] deals with MALME-3M melanoma.
Experiment [14] deals with MDA-MB-231 breast.
Experiment [15] deals with RXF 393 renal.
Experiment [16] has as its system SF-268 CNS.
Experiment [17] concerns SF-295 CNS.
Experiment [18] concerns SF-539 CNS.
The subject of experiment [19] is UACC-257 melanoma.
The test system of experiment [20] is M14 melanoma.

With `CCOC(=O)C(CCC#N)(CCC#N)C(=O)OCC`, the growth in [1] was 96.6%; in experiment [2], 98.4%; in experiment [3], 113%; in experiment [4], 102%; in [5] it was 103%; in [6], 84%. For the same compound, the growth in experiment [7] was 117%; in experiment [8], 102%; in experiment [9] it was 98.4%; in [10], 102%; in experiment [11] it was 110%; in experiment [12] it was 115%. The growth is 113% in experiment [13]; 105% in [14]; 104% in [15]; 99.2% in experiment [16]; 96.4% in experiment [17]; 103% in [18]. The growth in [19] is 103%; in experiment [20], 89.2%.

As for `CN(CCCN(C)CCC1CCCCC1)CCC1CCCCC1`, the growth in experiment [1] was 64.1%; in [2], 66.9%; in experiment [3] it was 94.6%; in experiment [4] it was 57.3%; in [5] it was 29%; in experiment [6], 21.3%. The growth in experiment [7] is 69.6%; in experiment [8], 83.7%; in experiment [9], 53.2%; in experiment [10], -81% (active); in experiment [11], 83.8%; in experiment [12], -57.5% (active). Moreover, the growth in experiment [13] was -74.7% (active); in experiment [14], -3% (active); in experiment [15], -4.36% (active); in [16], 84.2%; in [17], 27.1%; in [18] it was -57.7% (active). In addition, the growth in experiment [19] was -66.3% (active); in [20], -100% (active).

Take `OC(CBr)CCBr` (stereo not given): the growth in experiment [1] is 105%; in experiment [2], 110%; in experiment [3], 101%; in experiment [4], 97.2%; in [5], 102%; in experiment [6], 102%. Further, the growth in experiment [7] is 96.5%; in experiment [8], 90.8%; in experiment [9], 103%; in experiment [10], 105%; in experiment [11], 110%; in [12] it was 100%. The growth in [13] is 85.6%; in experiment [14], 104%; in experiment [15], 109%; in experiment [16] it was 104%; in experiment [17] it was 94%; in [18], 96.3%. In addition, the growth in experiment [19] is 87.8%; in experiment [20], 104%.

`C=CC(C)C(C)(C)O` (stereo not given): the growth was 108% in [1]; 98.8% in experiment [2]; 98.3% in experiment [3]; 102% in [4]; 102% in experiment [5]; 105% in [6]. Also, the growth in experiment [7] was 94.4%; in experiment [8], 94.6%; in experiment [9], 89.4%; in experiment [10] it was 110%; in experiment [11], 105%; in [12], 94%. In addition, the growth was 107% in [13]; 103% in [14]; 105% in experiment [15]; 95.3% in [16]; 102% in [17]; 105% in experiment [18]. The growth in experiment [19] is 109%; in experiment [20] it was 102%.

`Cc1ccc(/C=N/NC(N)=S)s1`: the growth in [1] was 99.7%; in experiment [2] it was 99.1%; in [3], 98.9%; in [4] it was 102%; in [5], 103%; in [6], 100%. In addition, the growth in [7] was 105%; in experiment [8], 109%; in experiment [9] it was 109%; in experiment [10], 104%; in experiment [11], 110%; in experiment [12], 103%. Further, the growth in experiment [13] is 108%; in [14], 104%; in [15] it was 99.3%; in experiment [16] it was 98.7%; in [17] it was 105%; in experiment [18], 97.6%. In addition, the growth in [19] was 109%; in experiment [20], 102%.

In the case of `CCCCCCCCCCCCCCCCCCSC(=N)N`, the growth in experiment [1] is 63.5%; in experiment [2], 84.1%; in experiment [3], 88%; in [4], 81.6%; in [5], 52.7%; in [6], 11.1%. Besides, the growth in experiment [7] was 90.1%; in experiment [8] it was 80.6%; in experiment [9], 61.9%; in [10], 3.95% (active); in [11], 59.2%; in experiment [12] it was 40.4%. Besides, the growth in experiment [13] is 82.8%; in experiment [14], 29.5%; in [15], 71.5%; in experiment [16], 60.8%; in experiment [17], 80.9%; in experiment [18], 86.6%. Besides, the growth in [19] is 80.5%; in experiment [20] it was 60%.

As to `Nc1ccc(F)c(Cl)c1F`, the growth in experiment [1] is 103%; in [2], 91.3%; in [3], 110%; in [4], 112%; in experiment [5], 101%; in [6], 80%. In addition, the growth in experiment [7] is 108%; in experiment [8] it was 113%; in experiment [9], 101%; in experiment [10], 118%; in experiment [11] it was 111%; in experiment [12] it was 100%. Further, the growth was 107% in experiment [13]; 101% in experiment [14]; 97.1% in experiment [15]; 106% in experiment [16]; 107% in experiment [17]; 103% in [18]. Besides, the growth in [19] was 118%; in [20] it was 97.2%.

On to `CC(=O)O[C@H]1CC[C@]2(C)C3=C(C(=O)C[C@H]2C1(C)C)[C@]1(C)CC[C@H]([C@H](C)CCC(=O)O)[C@@]1(C)CC3=O`, for which the growth in experiment [1] was 98.3%; in experiment [2], 107%; in [3] it was 105%; in experiment [4] it was 95.4%; in [5] it was 89.8%; in experiment [6], 107%. In addition, the growth in experiment [7] is 81.8%; in experiment [8], 101%; in experiment [9] it was 107%; in [10], 103%; in experiment [11], 108%; in experiment [12] it was 86.8%. Moreover, the growth in experiment [13] was 98.1%; in experiment [14], 107%; in experiment [15], 110%; in experiment [16], 111%; in experiment [17], 96.4%; in experiment [18], 96.2%. In addition, the growth in experiment [19] is 113%; in [20] it was 99.3%.
